Reference: article PMC5540273 (PLoS ONE, 2017)

Experiments:
Settings in all cases: concentration: 1 μM, replicates: in singlicate; n = 1
IRAK1 = test system: IRAK1
IRAK3 = test system: IRAK3
IRAK4 = test system: IRAK4
ITK = test system: ITK
[1] = test system: JAK1(JH1domain-catalytic)
[2] = test system: JAK1(JH2domain-pseudokinase)
[3] = test system: JAK2(JH1domain-catalytic)
[4] = test system: JAK3(JH1domain-catalytic)
JNK1 = test system: T1, JNK1
T1 construct: gene MAPK8

JNK2 = test system: T2, JNK2
T2 construct: gene MAPK9
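Also: KINOMEscan kinase panel screen.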

| SMILES | %Inh (IRAK1) [%] | %Inh (IRAK3) [%] | %Inh (IRAK4) [%] | %Inh (ITK) [%] | %Inh [1] [%] | %Inh [2] [%] | %Inh [3] [%] | %Inh [4] [%] | %Inh (JNK1) [%] | %Inh (JNK2) [%] |
| --- | --- | --- | --- | --- | --- | --- | --- | --- | --- | --- |
| COc1cccc(C2=C(Nc3cc(Cl)c(O)c(Cl)c3)C(=O)NC2=O)c1 [SB-390767] | 43 | 0 | 47 | 18 | 12 | 0 | 40 | 93.7 | 27 | 20 |
| Fc1ccc(-c2nn3cccc(F)c3c2-c2ccncc2)cc1 [GW475620] | 9 | 2 | 0 | 0 | 10 | 30 | 17 | 0 | 61 | 93.5 |
| Cc1ccccc1-c1cc(-c2c[nH]nc2-c2ccccn2)ccn1 [GW680061] | 28 | 2 | 4 | 12 | 4 | 0 | 12 | 0 | 38 | 30 |
| COc1nccc(-c2c(-c3ccc(F)cc3)ncn2CCCN2CCOCC2)n1 [SB-282852] | 3 | 0 | 0 | 53 | 36 | 0 | 4 | 12 | 41 | 61 |
| CNC(=O)c1ccc(C)c(-n2c(C)cc(OCc3ccc(F)cc3F)c(Br)c2=O)c1 | 0 | 0 | 0 | 0 | 0 | 0 | 0 | 0 | 0 | 100 |
| COC(=O)C(NC(=O)NC1CCN(c2ccnc(Nc3ccc(F)cc3)n2)C1)c1ccccc1 (stereo not shown) [GSK1379712] | 31 | 6 | 0 | 0 | 17 | 5 | 0 | 0 | 1 | 0 |
| COc1cccc(NC(=O)Nc2ccc(C)c(-c3ccc(C(=O)Nc4ccncc4)cc3)c2)c1 [GSK1398474] | 0 | 7 | 1 | 11 | 20 | 0 | 0 | 0 | 8 | 39 |
| COc1ccc(CSc2nnc(-c3ccc4ncsc4c3)o2)cc1C(F)(F)F | 0 | 0 | 9 | 0 | 25 | 0 | 0 | 0 | 0 | 0 |
| COc1ccc(Nc2nccc(-c3ccc(NC(=O)c4cc5cc(F)ccc5[nH]4)cc3)n2)cc1 [GSK1229496] | 10 | 0 | 0 | 0 | 0 | 0 | 18 | 0 | 4 | 9 |
| Fc1ccc(-c2nc[nH]c2-c2ccncc2)cc1 [SB-217360] | 0 | 0 | 0 | 5 | 0 | 28 | 27 | 0 | 79 | 95.6 |
| COc1cccc(CNC(=O)NC2CCN(c3ccnc(Nc4ccc(F)cc4)n3)C2)c1 (stereo not shown) [GSK1379723] | 23 | 5 | 17 | 9 | 5 | 0 | 6 | 0 | 32 | 3 |
| CS(=O)(=O)CCNCc1nc(-c2ccc3ncnc(Nc4ccc(OCc5ccccc5)c(Cl)c4)c3c2)cs1.Cl [GW582764] | 28 | 0 | 13 | 44 | 2 | 0 | 10 | 0 | 15 | 0 |
| Cc1ccc(NC(=O)c2ccc(Cl)cc2)cc1-c1ccc(C(=O)Nc2ccncc2)cc1 [GSK1398467] | 30 | 3 | 14 | 8 | 0 | 0 | 0 | 0 | 19 | 15 |
| COC(=O)c1cccc(NC(=O)NC2CCN(c3ccnc(Nc4ccc(F)cc4)n3)C2)c1 (stereo not shown) [GSK1379725] | 0 | 0 | 14 | 8 | 4 | 0 | 0 | 0 | 17 | 28 |
| CCn1c(-c2ccccc2)nc2cnccc21 [SB-733416] | 45 | 4 | 38 | 1 | 0 | 0 | 30 | 0 | 21 | 3 |
| CNCc1ccc2nc(NC(=O)c3ccc(C(C)(C)C)cc3)cn2c1 | 13 | 0 | 0 | 0 | 0 | 17 | 3 | 3 | 18 | 6 |
| CC(=O)c1c(C)c2cnc(Nc3ccc(N4CCNCC4)cn3)nc2n(C2CCCC2)c1=O | 0 | 0 | 0 | 0 | 0 | 11 | 0 | 0 | 11 | 0 |

| SMILES | %Inh (IRAK1) [%] | %Inh (IRAK3) [%] | %Inh (IRAK4) [%] | %Inh (ITK) [%] | %Inh [1] [%] | %Inh [2] [%] | %Inh [3] [%] | %Inh [4] [%] | %Inh (JNK1) [%] | %Inh (JNK2) [%] |
| --- | --- | --- | --- | --- | --- | --- | --- | --- | --- | --- |
| O=C(Nc1n[nH]c2nc(-c3ccco3)c(Br)cc12)C1CCN(Cc2ccccc2)C1.O=C(O)[C@H](O)[C@@H](O)C(=O)O (stereo not shown) [SB-742034] | 0 | 35 | 0 | 13 | 0 | 61 | 23 | 0 | 37 | 0 |
| NS(=O)(=O)c1cccc(N/C=C2\C(=O)Nc3ccc(S(=O)(=O)Cc4c(Cl)cccc4Cl)cc32)c1 [GSK398099] | 32 | 5 | 19 | 12 | 11 | 0 | 3 | 0 | 5 | 21 |
| CC[C@@H]1CO[C@H](C(=O)Nc2ccccc2)CN1c1cc(-c2ccc3c(N)n[nH]c3c2)nc(NC)n1 [GSK2376236] | 0 | 5 | 0 | 3 | 11 | 0 | 0 | 0 | 0 | 17 |
| Nc1nccc(-c2c(-c3ccc(F)cc3)ncn2C2CCN(Cc3ccccc3)CC2)n1 [SB-219980] | 0 | 0 | 0 | 7 | 0 | 0 | 0 | 0 | 62 | 95.2 |
| COc1cc2ncnc(Nc3cccc(Br)c3)c2cc1OC.Cl [GI230329] | 36 | 21 | 1 | 0 | 3 | 0 | 6 | 0 | 18 | 56 |
| Cn1cncc1C(=O)NC1CCN(c2ccnc(Nc3ccc(F)cc3)n2)C1 (stereo not shown) [GSK1379717] | 41 | 0 | 26 | 1 | 17 | 0 | 100 | 0 | 29 | 3 |
| CC(C)c1cc(-c2ccc3c(N)n[nH]c3c2)nc(N)n1 [GSK2250882] | 31 | 4 | 0 | 11 | 0 | 8 | 0 | 0 | 21 | 30 |
| Cc1c(Cn2c3ccccc3n3c(=O)cc(N4CCOCC4)nc23)cccc1C(F)(F)F [GSK2306394] | 0 | 14 | 11 | 11 | 13 | 0 | 35 | 0 | 21 | 5 |
| Cc1cccc2c(-c3ccncn3)c(-c3ccc(F)cc3)nn12 [GW515532] | 0 | 8 | 3 | 7 | 5 | 6 | 36 | 0 | 33 | 74 |
| Cc1ccc(NC(=O)Nc2ccccc2)cc1-c1ccc(C(=O)Nc2ccncc2)cc1 [GSK1398471] | 0 | 0 | 0 | 8 | 31 | 0 | 0 | 0 | 11 | 29 |
| Cc1ccc(NC(=O)Nc2ccc(Cl)c(C(F)(F)F)c2)cc1-c1ccc(C(=O)Nc2ccncc2)cc1 [GSK1398470] | 0 | 9 | 0 | 18 | 5 | 0 | 0 | 0 | 16 | 14 |
| Cc1ccc(-c2nc(Nc3ccncc3)c3ccccc3n2)s1 [GSK189015] | 0 | 19 | 2 | 22 | 16 | 38 | 3 | 0 | 20 | 19 |
| Cc1c(Cn2c(C)c(C)n3c(=O)cc(N4CCOCC4)nc23)cccc1C(F)(F)F [GSK2328680] | 0 | 0 | 0 | 15 | 0 | 0 | 0 | 0 | 50 | 0 |
| CN1c2ccc(-c3ccc(C(N)=O)cc3)cc2-c2[nH]ncc2S1(=O)=O | 0 | 10 | 0 | 0 | 0 | 37 | 27 | 0 | 0 | 0 |
| O=C1NC(=O)C(c2ccc(Cl)cc2)=C1Nc1cccc(Cl)c1 [SB-317651] | 0 | 0 | 0 | 5 | 26 | 0 | 11 | 0 | 61 | 56 |
| CS(=O)(=O)CCNCc1nc(-c2ccc3ncnc(Nc4ccc5c(cnn5Cc5ccccc5)c4)c3c2)cs1.Cl.Cl [GW569716] | 37 | 0 | 19 | 17 | 0 | 0 | 0 | 0 | 12 | 2 |
| CCn1c(-c2c(N)noc2C)nc2cnccc21 [SB-737856] | 15 | 29 | 34 | 16 | 8 | 0 | 11 | 0 | 15 | 23 |
